Source: PubChem BioAssay
RN4220 kill – S. aureus RN4220 growth inhibition | OD600, 16 h | inhibition, % (no concentration beside the values) | actives 0.33% (n = 330,000) | AID 1259311; in the data active means inhibition above about 85%;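 further: plate controls were untreated cells for no effect and reference antibiotic for full effect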
ugtP null kill – compounds lethal to S. aureus RN4220 ugtP deletion mutant | OD600 growth, 16 h | growth inhibition, % (concentration not given with the values) | actives 0.54% (n = 330,000) | AID 1259309; in the data active means growth inhibition above about 68%;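 further: plate controls were untreated wells for no effect and antibiotic for full effect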
SSB-PriA inh – inhibitors of Klebsiella pneumoniae PriA binding to SSB C-terminal tail; AlphaScreen SSBct-PriA binding, biotinylated peptide; inhibition, % at 33 µM; actives 0.6% (n = 430,000); in the data active means inhibition mostly above about 37%, no sharp cut-off; inactive means mostly below about 20%;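 further: plate controls were negative control peptide for no effect and reference peptide for full effect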
CCHFV vOTU inh – CCHFV vOTU protease inhibition | Pep-AMC fluorescence | inhibition, % at 11.5 µM | actives 0.55% (n = 370,000); in the data active means inhibition above about 30%; further: 0% = vehicle wells with enzyme and 100% = no enzyme wells
DUSP3 inh – inhibitors of human VHR1 phosphatase (DUSP3); recombinant VHR phosphatase, pNPP absorbance; inhibition, % at 13.3 µM; actives 0.52% (n = 290,000); P51452; in the data active means inhibition above about 50%
Target sequence (P51452 whole entry, looked up): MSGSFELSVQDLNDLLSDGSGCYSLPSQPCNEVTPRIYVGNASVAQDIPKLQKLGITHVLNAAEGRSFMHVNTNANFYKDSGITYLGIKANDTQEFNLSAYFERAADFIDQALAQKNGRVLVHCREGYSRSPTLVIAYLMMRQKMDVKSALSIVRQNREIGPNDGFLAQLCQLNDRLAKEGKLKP
Numbers without * were called inactive; x = not tested or not shown; ! = not active in a repeat. The list is not random: actives were taken first. Their share in the collection is about 1.5%.

SMILES	RN4220 kill	ugtP null kill	SSB-PriA inh	CCHFV vOTU inh	DUSP3 inh
Cn1ccnc1S(=O)(=O)C1CCN(C(=O)c2ccco2)CC1	x	x	1.0	x	x
Cc1ccc(-n2c(C)nc3ccc(NC(=O)C(C)Oc4cccc(F)c4)cc3c2=O)cc1 (stereo not given)	x	x	-2.0	x	x
CCN(CC)C(=S)SCC(=O)c1cc(C)n(-c2ccccc2)c1C	x	x	-8.0	x	x
O=[N+]([O-])c1cc(Cl)c(O)c2ncccc12	98.8*	98.3*	85.9*!	12.9	2.5
COc1ccccc1NC(=O)CSc1nnc(-c2cccnc2)n1Cc1ccco1	x	x	47.6	x	x
CN(C)CCCNC(=O)c1ccc(-c2cc(O)c3ncccc3c2)cc1	-3.0	2.8	83.3*	0.4	x
CS(=O)(=O)N1CCC(CNC(=O)Cc2ccc(F)cc2)CC1	x	x	-20.0	x	x
COc1cccc(C=NN2C(=O)CSC2=S)c1O	5.5	12.4	92.9	x	x
O=C1CCSC[C@@H](C(=O)N2CCN(C(c3ccccc3)c3ccccc3)CC2)N1	x	x	12.0	x	x
COc1cc([N+](=O)[O-])c(OC)cc1Nc1ccccc1C(=O)O	x	x	x	15.3	x
COc1ccc(N(CC(=O)N/N=C/c2cccnc2)S(=O)(=O)c2ccccc2)c(OC)c1	x	x	x	-2.9	52.8*
COc1ccc(-n2ccnc2SCC(=O)Nc2cc(C)ccc2C)c(OC)c1	x	x	39.0*	x	x
O=C(NCCn1ccc(-c2ccsc2)n1)Nc1cccc(C(F)(F)F)c1	x	x	-12.0	x	x
CCN(CC)c1ccc(N2C(=O)CSC2=S)cc1	93.1	33.1*	7.7	4.9	4.0
CN(Cc1ccccc1)c1oc(COc2ccccc2F)nc1C#N	4.3	11.9	51.1*	1.9	-8.6
CCCN1CCCc2cc(CCNS(=O)(=O)c3ccc(CC)cc3)ccc21	x	x	51.0*	x	x
Oc1ccc(CNc2ccccc2Br)c2cccnc12	x	x	-1.0	x	x
Cc1ccc(S(=O)(=O)c2nc(-c3ccccc3F)oc2N2CCC(C(N)=O)CC2)cc1	x	x	11.0	x	x
O=C(COc1ccc(F)cc1)Nc1nc(-c2ccccn2)cs1	6.5	-4.9	58.2*	7.5	x
CC(=NNC(=O)c1cccnc1)c1ccccc1	2.6	3.4	-1.8	x	x
S=c1[nH]nc(-c2cc(-c3ccccc3)n[nH]2)n1N=Cc1ccc(Cl)cc1	-18.7	-29.3	-6.0	x	x
O=C(NCC1(O)CCCC1)c1ccsc1	x	x	0.0	x	x
O=C(Cn1c(-c2ccccn2)nc2ccccc21)Nc1cccc(Cl)c1	x	x	18.0	x	x
O=C(Cn1ccc2ccccc2c1=O)NCCC(=O)N1CCN(c2ccccc2)CC1	3.4	1.7	-5.2	-8.7	53.3*
O=[N+]([O-])c1cc(Cl)c2cccnc2c1O	98.9*	99.8*	66.6*	23.1	16.6
SMILES	RN4220 kill	ugtP null kill	SSB-PriA inh	CCHFV vOTU inh	DUSP3 inh
O=C(CNC(=O)c1ccccc1)NCCc1ccc(O)c(O)c1	x	x	x	13.6	59.1*
O=C(Nc1nc2cc3c(cc2s1)OCCO3)c1ccc([N+](=O)[O-])o1	20.9	88.1*	-5.0	9.3	-4.0
COc1ccc(/C=C(\NC(=O)c2cccs2)C(=O)NN)cc1OC	2.4	12.6	4.7	2.5	52.0*
Cc1noc(C)c1CC(=O)Nc1nc(C(=O)NCc2cccs2)co1	x	x	-4.0	x	x
CCc1cc2c(SCC(=O)O)nc(C)nc2s1	x	x	7.0	x	x
Cc1ccc(Cl)cc1NC(=O)CNC(=O)N1CC(=O)Nc2ccccc21	1.7	2.7	3.4	14.1	56.8*
COc1ccc(NC(=S)c2ccncc2)cc1	3.3	3.0	82.0*!	-0.4	4.5
O=C(N/N=C/c1cc([N+](=O)[O-])ccc1O)C1CC1	x	x	x	8.0	13.6
COC(=O)C1=C(C)N(CCC2=CCCCC2)C(=O)/C1=C\c1cccs1	x	x	22.0	x	x
COc1ccc(NC(=O)C(=O)NCCc2c[nH]c3ccccc23)cc1Cl	x	x	-5.0	x	x
COc1ccc(NC(=O)CSc2nc(CC(=O)NCCc3c[nH]c4ccccc34)cs2)cc1	x	x	12.0	x	x
Nc1nc(-c2ccccn2)cs1	x	x	94.0*	x	x
CC(C)(C)OC(=O)N1CCCC(C(=O)Nc2cccc(C(=O)NCCc3ccccc3)c2)C1 (stereo not given)	x	x	13.3	-3.3	x
Cc1cc(C)nc(NS(=O)(=O)c2ccc(NC(=S)NC(=O)C(C)(C)C)cc2)n1	-1.2	26.5	-4.9	-1.5	28.3
CC(C)NC(=O)CSc1nnnn1-c1ccccc1F	x	x	4.0	x	x
O=C(CSc1n[nH]c(-c2ccccn2)n1)Nc1ccccc1F	2.6	6.5	49.8*	3.0	-24.8
CN(CCc1cnn(C)c1)Cc1cn(C)nc1-c1ccc2c(c1)OCCO2	0.1	7.0	-20.8	0.9	52.5*
COc1ccc2[nH]cc(S(=O)(=O)c3ccc(F)cc3)c(=O)c2c1	-1.2	-13.5	104.2*	4.9	-8.6
O=C(Nc1ccccc1)NC1(C(=O)NCc2ccc3c(c2)OCO3)CCCCC1	9.1	99.8*	-13.4	-4.9	-5.6
CN1CCN(C2CCN(Cc3ccc(O)c4ncccc34)CC2)CC1	3.1	0.6	55.9*	10.2	x
O=C(c1cc2cc([N+](=O)[O-])ccc2oc1=O)N1CCc2ccccc2C1	x	x	-4.0	x	x
COc1ccc(-c2ccc(SCC(=O)Nc3cccc(C(F)(F)F)c3)nn2)cc1OC	x	x	-17.0	x	x
Nc1ccc(C2(c3ccc(N)cc3)C(=O)Nc3ccccc32)cc1	6.4	-3.8	12.9	-13.6	52.7*
Cc1cc(OC(=O)c2ccccc2[N+](=O)[O-])c([N+](=O)[O-])c(=O)[nH]1	3.5	5.9	98.7*	12.3	21.2
CCOC(=O)C1=C(c2ccccc2)NC(N)=NC1c1ccc(OCc2ccc(Cl)cc2)c(OC)c1 (stereo not given)	99.1*	71.3	31.8	15.3	-2.7
SMILES	RN4220 kill	ugtP null kill	SSB-PriA inh	CCHFV vOTU inh	DUSP3 inh
Cc1ccc(Nc2cc(C)nn2-c2nc(C)cc(=O)[nH]2)cc1	97.6*	99.1*	31.8	x	10.6
O=c1nc(-c2ccccc2)c2cc(Br)ccc2[nH]1	6.1	14.2	5.0	-2.4	-8.3
Cc1ccc(NC2=Nc3ccccc3N3C2=Nc2c(c(C)nn2-c2ccccc2)C3c2ccc(O)c(O)c2)cc1 (stereo not given)	68.8	98.2*	3.7	18.0	0.0
Cc1cc2cc(CNC(=S)NC3CCCCC3)ccc2n1C	0.7	-16.2	58.8*	-1.4	7.7
CN(CC(=O)Nc1ccc(Cl)c(C(F)(F)F)c1)C(=O)CCN1C(=O)C2CCCCC2C1=O (stereo not given)	67.0	93.6*	-13.9	11.8	x
COc1cc(C(=O)Nc2nnc(-c3ccno3)o2)cc(OC)c1OC	x	x	0.0	x	x
COc1cccc(C2CN(c3ccc(F)cc3F)N=C2c2cccs2)c1OC (stereo not given)	-14.1	88.0*	-21.8	-47.4	11.8
COc1ccc(/C=C/C(=O)Nc2ccc(C(C)=O)cc2)cc1S(=O)(=O)N1CCOCC1	x	x	x	-4.2	x
COc1ccccc1-c1cccc(-c2nc(C(=O)N3CCCCC3)cc3c2[C@H](CCO)N(S(=O)C(C)(C)C)C3)c1 (stereo not given in full)	x	x	x	3.2	x
COc1cccc(C(=O)NNC(=O)c2cccnc2)c1	0.5	3.5	5.1	11.3	59.7*
CN(C)CCN(C(=O)c1ccc2ccccc2c1)c1nc2c(F)cc(F)cc2s1	4.4	0.8	37.0*!	8.7	-11.6
COc1ccc(NC(=S)Nc2cccc3cnccc23)cc1	1.0	3.3	16.5	3.2	8.1
O=C(CSc1ncnc2c(-c3ccccc3)c[nH]c12)NCc1ccc(Cl)cc1	x	x	-5.0	x	x
NC(=O)C1CCN(c2ncccc2[N+](=O)[O-])CC1	5.9	3.1	-8.8	0.1	26.2
